Source: PubChem BioAssay (Tox21)
Records with an inconclusive call do not appear. The source made the active and inactive calls. Calls follow the shape of the dose curve; as a rule, active = well fitted curve in the direction sought with a large enough effect in the repeat runs; inconclusive = weak or mixed curves; inactive = no such curve, though single readings can be large; an effect the other way counts as inactive or inconclusive.

experiment: A CellTox Green Cytotoxicity Assay to monitor cytotoxicity in HepG2 cells - 24 hour (AID 1224878); details: CellTox Green fluorescence; series mostly up to 76.8 µM; cytotoxicity: at the top concentration; also: nearly all actives have a fitted effect of over 45% in size; also: potency is read from the fitted curve at half-maximal effect
Summary of the method: (§1)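 Fluorescent DNA-binding dye, 600 HepG2 cells/well, 5 h preincubation then compound in DMSO; same plates read at 0–40 h, 37 C.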
% is scaled to controls: 0 for no effect and ±100 for the full control effect.

SMILES	cytotoxicity	Potency
C/C=C/C=C/CO	6.55% (inactive)	
COc1cc(Cl)c(OC)cc1N	18.4% (inactive)	
Nc1c(CC(=O)O)cccc1C(=O)c1ccc(Br)cc1	10.5% [at 35.3 µM] (inactive)	
CCCCCCCCCc1ccc(OCCOCCO)cc1		18.3 µM (active)
Brc1c2ccccc2c(Br)c2ccccc12	2.45% [at 6.97 µM] (inactive)	
CNCCCCOc1ccccc1Cc1ccccc1		23.9 µM (active)
Brc1c2ccccc2cc2ccccc12	3.46% (inactive)	
Cc1ccc(N=Nc2c(O)c(C(=O)O)cc3ccccc23)c(S(=O)(=O)O)c1	-11.4% [at 35.3 µM] (inactive)	
CCCCC(CC)COC(=O)COc1ccc(Cl)cc1Cl (stereo not given)	2.48% (inactive)	
O=C(CS)Nc1ccccc1	-12.4% [at 35.3 µM] (inactive)	
O=C(O)c1ccccc1Cl	-6.08% (inactive)	
CC(=O)OC[C@H]1O[C@@H](n2ncc(=O)[nH]c2=O)[C@H](OC(C)=O)[C@@H]1OC(C)=O	7.41% [at 35.3 µM] (inactive)	
Clc1ccc2c(c1)CCc1cccnc1C2=C1CCNCC1		23.9 µM (active)

experiment: A CellTox Green Cytotoxicity Assay to monitor cytotoxicity in HepG2 cells - 40 hour (AID 1224879); details: CellTox Green fluorescence; series mostly up to 76.8 µM; cytotoxicity increase: at the top concentration; also: nearly all actives have a fitted effect of over 40% in size; also: potency is read from the fitted curve at half-maximal effect
Summary of the method: as §1

SMILES	Potency	cytotoxicity increase
N=c1ccn2c(n1)O[C@H]1[C@H](O)[C@@H](CO)O[C@H]12	54.9 µM (active)	
CC(C)Cc1ccc(C(C)C(=O)OCc2ccccn2)cc1 (stereo not given)		9.3% [at 35.3 µM] (inactive)
CC1=CC=C(C(C)C)CC1		3.86% (inactive)
CN1CCN(C(c2ccccc2)c2ccccc2)CC1		17.6% [at 35.3 µM] (inactive)
C/C(=C(\CCOP(=O)(O)O)SC(=O)c1ccccc1)N(C=O)Cc1cnc(C)nc1N		-0.293% [at 6.97 µM] (inactive)
C=C(C)C(=O)OCCOCC		11.4% (inactive)
CCOC(=O)COC(=O)c1cc(Oc2ccc(C(F)(F)F)cc2Cl)ccc1[N+](=O)[O-]		-10% (inactive)
COc1ccc(C(=O)c2ccc(OC)cc2O)c(O)c1	15.6 µM (active)	
C[N+]1(C)CCC(OC(=O)C(O)(c2ccccc2)C2CCCC2)C1 (stereo not given)		14.9% [at 35.3 µM] (inactive)
NS(=O)(=O)c1ccc(N2CCCCS2(=O)=O)cc1		-1.54% [at 35.3 µM] (inactive)
O=C(O)c1ccc(-n2nc(-c3ccccc3O)nc2-c2ccccc2O)cc1		0.53% [at 35.3 µM] (inactive)
CCOc1ccc(O)cc1		-15.9% (inactive)
CN(Cc1ccc(C(C)(C)C)cc1)Cc1cccc2ccccc12		12.1% [at 35.3 µM] (inactive)
CCCn1cnc2c1c(=O)n(CCCCC(C)=O)c(=O)n2C		13.4% [at 35.3 µM] (inactive)
CCCC(=O)Nc1ccc(O)c(C(C)=O)c1		-16.8% [at 35.3 µM] (inactive)
CN(C)c1ccc(CCO)cc1		5.48% (inactive)
CCN(CC)CCOC(=O)C(c1ccccc1)C1CCCCC1 (stereo not given)	21.3 µM (active)	
Cc1ccc(C(=O)Oc2ccc(C(O)CNC(C)(C)C)cc2OC(=O)c2ccc(C)cc2)cc1 (stereo not given)	19 µM (active)	
Cc1[nH]c(C)c(Cl)c(=O)c1Cl		-5.76% [at 15.8 µM] (inactive)
C/C=C/C=C/CO		12.9% (inactive)
COc1cc(Cl)c(OC)cc1N		23.7% (inactive)
Nc1c(CC(=O)O)cccc1C(=O)c1ccc(Br)cc1		1.76% [at 35.3 µM] (inactive)
Brc1c2ccccc2c(Br)c2ccccc12		-0.88% [at 6.97 µM] (inactive)
CNCCCCOc1ccccc1Cc1ccccc1	23.9 µM (active)	
Brc1c2ccccc2cc2ccccc12		0.0901% (inactive)
Cc1ccc(N=Nc2c(O)c(C(=O)O)cc3ccccc23)c(S(=O)(=O)O)c1		-12.9% [at 35.3 µM] (inactive)
CCCCC(CC)COC(=O)COc1ccc(Cl)cc1Cl (stereo not given)		-0.292% (inactive)
O=C(O)c1ccccc1Cl		-9.25% (inactive)

experiment: qHTS RealTime-Glo MT Cell Viability Assay in HEK293 cells - 0 hour (AID 1224880); details: RealTime-Glo luminescence; series mostly up to 76.8 µM; activity change, negative = cytotoxicity: at the top concentration; also: top concentration of the series differs between compounds; nearly all actives have a fitted effect of over 45% in size
Summary of the method: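 Measured as luminescence from the same continuously cultured HEK293 wells at successive time points (0, 8, 16, 24, 32, 40 h) after compound addition. Reagent present from seeding; dosing at 5 h; incubation 37 C.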

SMILES	activity change, negative = cytotoxicity
N=c1ccn2c(n1)O[C@H]1[C@H](O)[C@@H](CO)O[C@H]12	3.47% (inactive)
CC(C)Cc1ccc(C(C)C(=O)OCc2ccccn2)cc1 (stereo not given)	-6.42% [at 35.3 µM] (inactive)
CC1=CC=C(C(C)C)CC1	-1.39% (inactive)
CN1CCN(C(c2ccccc2)c2ccccc2)CC1	24.2% [at 35.3 µM] (inactive)
C/C(=C(\CCOP(=O)(O)O)SC(=O)c1ccccc1)N(C=O)Cc1cnc(C)nc1N	2.7% [at 6.97 µM] (inactive)
C=C(C)C(=O)OCCOCC	0.991% (inactive)
CCOC(=O)COC(=O)c1cc(Oc2ccc(C(F)(F)F)cc2Cl)ccc1[N+](=O)[O-]	-0.0422% (inactive)
COc1ccc(C(=O)c2ccc(OC)cc2O)c(O)c1	2.3% (inactive)
C[N+]1(C)CCC(OC(=O)C(O)(c2ccccc2)C2CCCC2)C1 (stereo not given)	2.27% [at 35.3 µM] (inactive)
NS(=O)(=O)c1ccc(N2CCCCS2(=O)=O)cc1	-2.93% [at 35.3 µM] (inactive)
O=C(O)c1ccc(-n2nc(-c3ccccc3O)nc2-c2ccccc2O)cc1	-8.66% [at 35.3 µM] (inactive)
CCOc1ccc(O)cc1	-16.7% (inactive)
CN(Cc1ccc(C(C)(C)C)cc1)Cc1cccc2ccccc12	-7.62% [at 35.3 µM] (inactive)
CC(=O)c1ccc2c(c1)N(CCCN(C)C)c1ccccc1S2	4.16% [at 35.3 µM] (inactive)
CCCn1cnc2c1c(=O)n(CCCCC(C)=O)c(=O)n2C	8.21% [at 35.3 µM] (inactive)
CCCC(=O)Nc1ccc(O)c(C(C)=O)c1	8.62% [at 35.3 µM] (inactive)
CC(C)CC(=O)C1C(=O)c2ccccc2C1=O	-1.78% (inactive)

SMILES	activity change, negative = cytotoxicity
CN(C)c1ccc(CCO)cc1	-4.1% (inactive)
CCN(CC)CCOC(=O)C(c1ccccc1)C1CCCCC1 (stereo not given)	-10% [at 35.3 µM] (inactive)
Cc1ccc(C(=O)Oc2ccc(C(O)CNC(C)(C)C)cc2OC(=O)c2ccc(C)cc2)cc1 (stereo not given)	23% [at 35.3 µM] (inactive)
CCCCCCCCCCCCCCCCCCOS(=O)(=O)O	-5.21% (inactive)
Cc1[nH]c(C)c(Cl)c(=O)c1Cl	7.46% [at 15.8 µM] (inactive)
C/C=C/C=C/CO	-2.4% (inactive)
COc1cc(Cl)c(OC)cc1N	-1.9% (inactive)
Nc1c(CC(=O)O)cccc1C(=O)c1ccc(Br)cc1	7.9% [at 35.3 µM] (inactive)
CCCCCCCCCc1ccc(OCCOCCO)cc1	3.03% [at 35.3 µM] (inactive)
Brc1c2ccccc2c(Br)c2ccccc12	0.766% [at 6.97 µM] (inactive)
CNCCCCOc1ccccc1Cc1ccccc1	-18.5% [at 35.3 µM] (inactive)
Brc1c2ccccc2cc2ccccc12	-0.886% (inactive)
Cc1ccc(N=Nc2c(O)c(C(=O)O)cc3ccccc23)c(S(=O)(=O)O)c1	-15.1% [at 35.3 µM] (inactive)
CCCCC(CC)COC(=O)COc1ccc(Cl)cc1Cl (stereo not given)	-1.11% (inactive)
O=C(CS)Nc1ccccc1	-8.39% [at 35.3 µM] (inactive)
O=C(O)c1ccccc1Cl	-2.86% (inactive)
CC(=O)OC[C@H]1O[C@@H](n2ncc(=O)[nH]c2=O)[C@H](OC(C)=O)[C@@H]1OC(C)=O	-2.81% [at 35.3 µM] (inactive)
